Laboratory results taken from ChEMBL document CHEMBL5308504, “Tm Shift (DSF) assay results for EUbOPEN Chemogenomics Library” (2023).

Experiments:
[1] = target: Bromodomain-containing protein 4 (Homo sapiens) (UniProt O60885); settings: Compound concentration 20.0 uM, Protein concentration 2.0 uM, Result type QC Liability
[2] = target: T1, Transcription intermediary factor 1-alpha (Homo sapiens) (UniProt O15164); settings: Compound concentration 20.0 uM, Protein concentration 2.0 uM, Result type QC Liability
T1 sequence (whole entry): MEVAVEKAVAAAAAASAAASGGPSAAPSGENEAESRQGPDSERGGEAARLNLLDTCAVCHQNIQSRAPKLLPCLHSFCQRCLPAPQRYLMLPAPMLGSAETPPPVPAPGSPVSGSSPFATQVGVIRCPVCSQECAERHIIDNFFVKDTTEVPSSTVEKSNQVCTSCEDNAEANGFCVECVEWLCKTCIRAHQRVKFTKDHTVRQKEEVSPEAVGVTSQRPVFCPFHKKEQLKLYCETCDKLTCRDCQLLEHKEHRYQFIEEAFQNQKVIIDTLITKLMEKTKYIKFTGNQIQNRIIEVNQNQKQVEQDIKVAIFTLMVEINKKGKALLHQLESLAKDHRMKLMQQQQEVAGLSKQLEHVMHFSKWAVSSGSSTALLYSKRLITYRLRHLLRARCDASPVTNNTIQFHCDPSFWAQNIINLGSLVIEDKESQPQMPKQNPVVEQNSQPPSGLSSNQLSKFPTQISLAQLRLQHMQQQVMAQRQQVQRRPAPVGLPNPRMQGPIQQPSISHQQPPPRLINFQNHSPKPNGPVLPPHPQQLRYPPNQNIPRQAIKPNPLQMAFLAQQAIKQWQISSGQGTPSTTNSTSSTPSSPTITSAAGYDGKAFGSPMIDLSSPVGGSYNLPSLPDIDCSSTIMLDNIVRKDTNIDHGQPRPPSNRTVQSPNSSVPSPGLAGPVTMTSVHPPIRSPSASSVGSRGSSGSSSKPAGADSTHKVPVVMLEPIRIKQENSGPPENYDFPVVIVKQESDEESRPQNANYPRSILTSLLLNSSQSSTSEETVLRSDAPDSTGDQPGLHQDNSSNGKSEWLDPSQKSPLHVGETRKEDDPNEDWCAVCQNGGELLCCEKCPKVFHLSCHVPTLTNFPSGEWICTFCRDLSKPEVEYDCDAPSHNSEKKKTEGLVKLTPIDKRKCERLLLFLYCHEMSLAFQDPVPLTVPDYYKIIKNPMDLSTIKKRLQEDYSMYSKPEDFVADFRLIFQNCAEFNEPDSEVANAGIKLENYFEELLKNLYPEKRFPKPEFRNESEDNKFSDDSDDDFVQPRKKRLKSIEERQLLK

SMILES | ΔTm [1] [°C] | ΔTm [2] [°C]
COc1cc(-c2cncc(-c3ccc(N4CCN(C(C)C)CC4)cc3)c2C)cc(F)c1C(=O)N1CCCC1 | -3.15 | -3.48
Cn1cc(-c2ccc(N(C(=O)NCc3ccccc3)[C@H]3CC[C@H](Nc4ccc(C#N)cn4)CC3)cc2)ccc1=O | -0.82 | -1.6
CCN1CCN(Cc2ccc(C(=O)Nc3ccc(C)c(Oc4ccc5c(c4)CC(=O)N5)c3)cc2C(F)(F)F)CC1 | -2.44 | -3.11
O=C(NCCN1CCOCC1)c1ccc2nn(CCOc3ccc(Cl)cc3)cc2c1 | 0.04 | 0.35
COc1cc(Oc2nc(-c3ccc(NC(=O)C4CCOC4)cc3)nn3c(C)nc(C)c23)cc(OC)c1OC (stereo not given) | -1.75 | 0.42
O=c1cc(C2CCNCC2)n2nc3cccc(Cl)c3c2[nH]1 | -0.48 | 0.25
O=C(O)c1ccc2c(c1)nc(NCc1ccccc1)c1ncncc12 | -2.21 | 0.06
COCCCS(=O)(=O)c1cc(C)c(-c2ccc(F)c3c2CC[C@H]3Oc2ccc3c(c2)OC[C@H]3CC(=O)O)c(C)c1 | -0.25 | -0.22
CN1CCN(C(=O)c2ccc(N(C)c3ncc(C(F)(F)F)c(N[C@@H]4CCC[C@@H]4C(N)=O)n3)cc2)CC1 | -1.86 | 0.25
Nc1ncnc2c1ccn2[C@@H]1O[C@H]([C@@H](O)c2ccccc2)[C@@H](O)[C@H]1O | -2.22 | -3.4
CC(C)(c1ccc(OCc2cccc(COc3ccc(C(=N)N)cc3)c2)cc1)c1ccc(O[C@@H]2O[C@H](C(=O)O)[C@@H](O)[C@H](O)[C@H]2O)cc1 | 0.58 | -5.37
COc1cc2nc(C)nc(NC3(c4ccccc4)CC3)c2cc1OC | -0.74 | 0.43
COc1ccc2c(O[C@@H]3C[C@H]4C(=O)N[C@]5(C(=O)NS(=O)(=O)C6(C)CC6)CC5/C=C\CCCCC[C@H](NC(=O)c5ccn(C)n5)C(=O)N4C3)cc(OC(C)C)nc2c1C (stereo not given in full) | 1.29 | 0.91
CSc1ccc(C(=O)/C=C/c2cc(C)c(OC(C)(C)C(=O)O)c(C)c2)cc1 | -3.49 | -3.46
CC[C@H](NC(=O)[C@H](C)NC)C(=O)N1C[C@@H](O)C[C@H]1Cc1c(-c2[nH]c3cc(F)ccc3c2C[C@@H]2C[C@H](O)CN2C(=O)[C@H](CC)NC(=O)[C@H](C)NC)[nH]c2cc(F)ccc12 | -3.47 | -3.97
CCC(C)(C)CC[C@H](NC(=O)N1CCOCC1)C(=O)NC1(C#N)CCN(C)CC1 | -0.41 | 0.53
Cc1cc2c(ncn2C2(C)CN(C(=O)c3ccn(CC4CCN([C@H]5C=CCCCC5)CC4)c3)C2)c(N)n1 | -1.87 | -2.7
CC(C)c1nc2c(c3c1[C@H](c1ccc(C(F)(F)F)cc1)OC31CCOCC1)[C@H](O)CC(C)(C)C2 | -0.03 | 0.26

SMILES | ΔTm [1] [°C] | ΔTm [2] [°C]
Cc1nc2c(cc1F)c(-c1nnc3c(n1)NC(=O)C3(C)C)nn2Cc1cccc(F)c1F | -0.37 | 0.14
CCCCCNC(=O)N1CCC(CN(Cc2ccc(Cl)cc2)Cc2ccc([N+](=O)[O-])s2)C1 (stereo not given) | -2.51 | -3.43
CCOC(=O)/N=C(\N)c1ccc(OCc2cccc(COc3ccc(C(C)(C)c4ccc(OC(=O)OCC)cc4)cc3)c2)cc1 | -10.4 | -0.45
CC(C)(C)NC(=O)c1cncn1C1CCN(c2ccc(-c3nnc(C(F)(F)F)o3)cn2)CC1 | -0.5 | 0.46
C#Cc1cnc2[nH]cc(-c3cccc4c3CCN4C(=O)[C@@H]3CCCN3C#N)c2c1 | -0.57 | -0.61
CSc1ccc(C[C@@H](C)C(=O)O)cc1Nc1nc(N2CC[C@H](N(C)C)C2)cc(C(F)F)c1C#N | 0.52 | 0.57
COc1cc(O)c(C(CC(=O)N2C[C@H](C)C[C@H](C)C2)c2ccc3c(c2)OCO3)c(OC)c1 (stereo not given in full) | 0.54 | -3.38
CNC(=O)c1ccc(C)c(-n2c(C)cc(OCc3ccc(F)cc3F)c(Br)c2=O)c1 | -1.55 | -2.58
Cc1c(-c2c(F)cc(C(N)=O)c3[nH]c4c(c23)CC[C@H](C(C)(C)O)C4)cccc1-n1c(=O)c2cccc(F)c2n(C)c1=O | -0.86 | 0.6
CC#CCC(C)[C@H](O)/C=C/[C@@H]1[C@H]2C/C(=C/CCCC(=O)O)C[C@H]2C[C@H]1O (stereo not given in full) | -2.19 | 0.19
COCCNC1CCC(Nc2cc(-c3csc(NCC4(C#N)CCOCC4)n3)c(Cl)cn2)CC1 (stereo not given) | -0.18 | -2.77
COc1ccc(-c2csc(NC(=O)[C@H]3CCCCN3S(=O)(=O)c3ccc(C)cc3)n2)cc1 | 3.35 | -0.04
COc1ccc(COc2ccc(Cc3cnc(N)nc3N)cc2OC)cc1 | -1.17 | -1.22
CC(C)(C)OC(=O)CN(Cc1ccc(Cl)cc1)Cc1ccc([N+](=O)[O-])s1 | -2.44 | -2.89
O=C(CCCN1CCC(O)(c2ccc(Cl)cc2)CC1)c1ccc(F)cc1 | -3.1 | -2.64
Cc1cc2c(-c3ccco3)cnc(N[C@H]3CCN(C)C[C@@H]3C(=O)NC3CCCCC3)c2[nH]c1=O | 3.29 | -2.71
CC(F)(F)CN1C(=O)c2[nH]nc(-c3cccc4[nH]c(=O)oc34)c2C1c1ccc(Oc2cc(C(F)(F)F)cc(C(F)(F)F)c2)cc1 (stereo not given) | -1.07 | -1.2
